This is an account of results in PubChem BioAssay.

Activity calls are given as the source filed them.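 How the source made its calls, unless noted: active means fluorescence slope higher than the sample average by over 3 SD (cut at about -0.22 in these data, passing the limit was not always enough); inactive means the rest.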

The nature of assay [1]: inhibitors of TNFa-induced NFkB p65 translocation, primary screen, imaging, HUVEC, MLSMR starter and 10KST1 sets (AID 438;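 active means inhibition above 20% together with a positive visual image hit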;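 further: compound added about 3h40 before a 20 min TNFalpha stimulation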;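 on inhibition: signal is the nuclear over cytoplasmic p65 intensity ratio per well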). Particulars: HUVEC TNFa-induced p65 nuclear translocation; cell count: measured here: nuclei count (cytotoxicity indicator), at 2.08 µM; inhibition: at 2 µM, stronger effect = higher value, 0% TNFa-plus-vehicle, 100% no-TNFa wells.
The nature of assay [2]: reduction of polyQ htt aggregates in cells – imaging, exon1htt(103Q)mCFP cells, high-content imaging, primary screen (AID 483;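 active means visual image review flags a hit and inhibition of aggregation exceeds 20%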;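 further: compound exposure lasted 3 days before fixation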;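 on nuclei count: percent of the per-plate median nuclei count of sample wells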). Particulars: exon1htt(103Q)mCFP cell line, aggregate imaging, at 2 µM; inhibition of aggregation: stronger effect = higher value; nuclei count: measured here: cell count, toxicity.
Assay [3] in a line: endothelial E-selectin expression blockers – imaging, HUVEC, immunofluorescence, MLSMR starter and 10KST1 sets, primary screen (AID 487;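 active means visually confirmed hit in the image check and inhibition above 20%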;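 on inhibition: signal is fraction of cell area covered by stained E-selectin grains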;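 on nuclei count: 100% = median nuclei count of all wells on the same plate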). Particulars: HUVEC TNFalpha-induced E-selectin immunofluorescence imaging, at 2 µM; inhibition: stronger effect = higher value; nuclei count: measured here: cell number, toxicity.
Assay [4] deals with Voltage-gated potassium channel subunit beta-2 (Rattus norvegicus) (UniProt P62483). Nature of the assay: inhibitors of rat Kvbeta2 reductase activity – biochemical, NADPH fluorescence, primary screen (AID 622).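 Further: slope of raw intensity against log time taken from 70 to 1610 s.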 Particulars: recombinant KvBeta, 4-cyanobenzaldehyde reduction, at 10 µM, stronger effect = higher value.
Voltage-gated potassium channel subunit beta-2 (Rattus norvegicus), sequence (P62483 whole entry, looked up): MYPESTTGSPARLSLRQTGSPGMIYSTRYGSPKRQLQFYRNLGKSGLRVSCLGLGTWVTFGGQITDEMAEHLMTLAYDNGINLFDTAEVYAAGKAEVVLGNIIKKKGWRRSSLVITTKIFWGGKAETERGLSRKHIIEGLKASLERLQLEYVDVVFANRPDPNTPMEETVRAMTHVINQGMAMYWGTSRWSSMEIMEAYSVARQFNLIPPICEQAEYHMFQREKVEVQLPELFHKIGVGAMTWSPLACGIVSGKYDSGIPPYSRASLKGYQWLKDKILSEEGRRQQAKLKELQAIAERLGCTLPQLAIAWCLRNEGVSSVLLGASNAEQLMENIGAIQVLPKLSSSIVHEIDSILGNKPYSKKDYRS
Assay [5] shares this target. Nature of the assay: enhancers of rat Kvbeta2 NADPH turnover – biochemical, NADPH fluorescence, primary screen (AID 623;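 active means NADPH fluorescence slope more negative than the mean of all samples by about 3 SD, 99.7% confidence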;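 further: fluorescence intensity change per second fitted from 20 to 320 s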). Particulars: Recombinant KvBeta, NADPH fluorescence decrease slope, 10 min; at 10 µM; stronger effect = lower value.
The target in assay [6] is Alpha-2C adrenergic receptor (Homo sapiens) (UniProt P18825). Nature of the assay: compounds altering alpha2C-coupled GIRK flux – cell-based, HEK293 alpha2C/GIRK1/2, thallium flux, primary screen (AID 624;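 active means fluorescence slope after compound addition differing from the mean of all screened samples at 99.7% confidence, in either direction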;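 further: slope of fluorescence ratio to pre-addition baseline per second over 15 to 24 s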). Particulars: thallium flux BTC fluorescence, at 10 µM, actives lie on both sides.
Alpha-2C adrenergic receptor (Homo sapiens), sequence (P18825 whole entry, looked up): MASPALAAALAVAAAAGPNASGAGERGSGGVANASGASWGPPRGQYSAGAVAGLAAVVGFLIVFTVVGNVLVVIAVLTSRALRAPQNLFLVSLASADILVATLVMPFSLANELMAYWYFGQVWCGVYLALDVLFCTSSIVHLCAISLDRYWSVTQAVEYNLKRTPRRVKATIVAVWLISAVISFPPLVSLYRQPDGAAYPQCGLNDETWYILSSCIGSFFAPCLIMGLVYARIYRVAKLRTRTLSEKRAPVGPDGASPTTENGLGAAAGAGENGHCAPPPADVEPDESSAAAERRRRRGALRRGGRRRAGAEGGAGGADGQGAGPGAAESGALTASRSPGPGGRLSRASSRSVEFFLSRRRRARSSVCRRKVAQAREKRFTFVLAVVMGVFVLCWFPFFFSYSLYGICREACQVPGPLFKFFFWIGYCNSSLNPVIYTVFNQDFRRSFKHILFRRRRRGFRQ
Assay [7] in a line: blockers of RIG-like receptor reporter activation – cell-based, Sendai virus stimulus, luciferase, 10K MLSCN set, TLR/RLR signaling modifier project, primary screen (AID 602276;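 active means inhibition at or above 50% at 10 µM; inactive means inhibition below 50%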;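 further: firefly luciferase from ISG56 promoter only with Renilla not read in this screen; 0% = Sendai virus plus DMSO and 100% = medium plus DMSO without virus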). Particulars: HEK293 RL24 IRF3 luciferase reporter, at 10 µM, stronger effect = higher value. Background: Reporter assays use an easily measured gene product as a stand-in for the process of interest.
Assay [8] in a line: TLR3 IRF3 reporter activation blockers – cell-based, poly I:C stimulus, luciferase, 10K MLSCN set, primary screen (AID 602277;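 active means inhibition of the reporter signal at or above 50%; inactive means inhibition below 50%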). Particulars: HEK293-TLR3 RL24 IRF3 luciferase reporter, at 10 µM, stronger effect = higher value.

Usually inhibition stands for the drop in the measured response relative to a control, in per cent. Consider `CCOC(=O)c1c(NC(=O)c2cccs2)sc2c1CCN(C(=O)OCC)C2`, for which the cell count in assay [1] amounted to 416. Moreover, the inhibition is -2% (inactive) in assay [1], 14.8% (inactive) in assay [3], 10.1% (inactive) in assay [7] and -1.84% (inactive) in assay [8]. Further, the inhibition of aggregation in assay [2] is -6.8% (inactive). In addition, the figures for the nuclei count in assay [2] and in assay [3] were 99.7% and 115%, respectively. In assay [4], the fluorescence slope was -0.192 (active). Also, the NADPH fluorescence slope in assay [5] is -6.6e-05 (inactive). Further, the slope in assay [6] was 0.0082 (inactive).

In the case of `CCOC(=O)c1sc(NC(=O)CSc2nnnn2-c2ccccc2)c(C(=O)OCC)c1C`, the cell count in assay [1] was 425. The inhibition was -1.3% (inactive) in assay [1], -467% (inactive) in assay [3], -15.7% (inactive) in assay [7] and -15.7% (inactive) in assay [8]. In addition, in assay [2], the inhibition of aggregation was 12.5% (inactive). For the same molecule, the nuclei count in assay [2] amounted to 96.5%; in assay [3], 156%. The fluorescence slope in assay [4] was -0.567 (inactive). Moreover, the NADPH fluorescence slope in assay [5] was 1.2e-05 (inactive). For the same molecule, in assay [6], the slope was 0.00928 (inactive).

With `O=C(Nc1ccc2c(c1)OCO2)c1cccc(Cl)c1`, in assay [1], the cell count stood at 407. The inhibition was 1.4% (inactive) in assay [1], -22.5% (inactive) in assay [3], -28.3% (inactive) in assay [7] and -70.9% (inactive) in assay [8]. Further, the inhibition of aggregation in assay [2] was -14.3% (inactive). Besides, the nuclei count is 107% in assay [2] and 114% in assay [3]. In assay [4], the fluorescence slope was -0.398 (inactive). Also, in assay [5], the NADPH fluorescence slope is -4.1e-06 (inactive). Further, in assay [6], the slope is 0.0047 (inactive).

Turning to `CC(C)CN(CC(C)C)C(=O)C12CCC(C)(C(=O)C1)C2(C)C` (stereo not given), the cell count in assay [1] was 720. Also, the inhibition was -10.4% (inactive) in assay [1], -45.3% (inactive) in assay [3], -21.4% (inactive) in assay [7] and -2.9% (inactive) in assay [8]. The inhibition of aggregation in assay [2] was 13.7% (inactive). Besides, the results for the nuclei count in assay [2] and in assay [3] were 99.8% and 115%, respectively. The fluorescence slope in assay [4] was -0.452 (inactive). Further, in assay [5], the NADPH fluorescence slope was 0.000106 (inactive). The slope in assay [6] was 0.00697 (inactive).

In the case of `NC(=O)CSc1nnc(-c2cnccn2)n1-c1ccccc1`, in assay [1], the cell count amounted to 625. Further, the inhibition in assay [1] was 3.8% (inactive); in assay [3], 19% (inactive); in assay [7], 20.2% (inactive); in assay [8], 20.8% (inactive). Further, the inhibition of aggregation in assay [2] was -10.7% (inactive). For the same molecule, the nuclei count in assay [2] is 102%; in assay [3], 94.9%. Further, the fluorescence slope in assay [4] was -0.501 (inactive). The NADPH fluorescence slope in assay [5] was -4.9e-05 (inactive). The slope in assay [6] was 0.0054 (inactive).

Turning to `COc1cccc(-c2csc3nc[nH]c(=O)c23)c1`, in assay [1], the cell count came to 517. Further, the inhibition is 4.9% (inactive) in assay [1], -72.4% (inactive) in assay [3], 8.62% (inactive) in assay [7] and 2.24% (inactive) in assay [8]. In addition, the inhibition of aggregation in assay [2] was -18.2% (inactive). Moreover, the nuclei count in assay [2] amounted to 98.7%; in assay [3], 97.9%. Further, the fluorescence slope in assay [4] is -0.426 (inactive). Further, the NADPH fluorescence slope in assay [5] is -3.4e-05 (inactive). For the same molecule, the slope in assay [6] was 0.0038 (inactive).

`O=C(Nc1cccc2ccccc12)c1ccc(Br)o1`: in assay [1], the cell count stood at 638. For the same molecule, the inhibition in assay [1] is 5.6% (inactive); in assay [3] it was 18.2% (inactive); in assay [7], 2.74% (inactive); in assay [8], 19.8% (inactive). Further, in assay [2], the inhibition of aggregation is 7.9% (inactive). Also, the nuclei count in assay [2] amounted to 104%; in assay [3] it was 94.7%. For the same molecule, the fluorescence slope in assay [4] was -0.437 (inactive). Moreover, the NADPH fluorescence slope in assay [5] is -1.5e-05 (inactive). Also, the slope in assay [6] was 0.00359 (inactive).

With `CC(C)(C)n1nnnc1CN(Cc1ccco1)Cc1cc2cc3c(cc2[nH]c1=O)OCO3`, the cell count in assay [1] turned out to be 667. The inhibition was 13.3% (inactive) in assay [1], -53.9% (inactive) in assay [3], 15.5% (inactive) in assay [7] and 16% (inactive) in assay [8]. In assay [2], the inhibition of aggregation was -11.2% (inactive). Moreover, the nuclei count worked out at 108% in assay [2] and 130% in assay [3]. The fluorescence slope in assay [4] was -0.401 (inactive). Further, the NADPH fluorescence slope in assay [5] was -5.7e-05 (inactive). Besides, the slope in assay [6] was 0.00513 (inactive).

As for `COc1ccc(C2C(C(C)=O)=C(O)C(=O)N2C)c(OC)c1` (stereo not given), the cell count in assay [1] was 464. Also, the inhibition in assay [1] was 3.8% (inactive); in assay [3], -48.3% (inactive); in assay [7], 5.02% (inactive); in assay [8] it was 32% (inactive). Moreover, in assay [2], the inhibition of aggregation was -2.5% (inactive). Moreover, the nuclei count in assay [2] amounted to 116%; in assay [3] it was 136%. For the same molecule, the fluorescence slope in assay [4] was -0.461 (inactive). Moreover, in assay [5], the NADPH fluorescence slope was -1.6e-05 (inactive). Also, the slope in assay [6] was 0.00277 (inactive).

For `COCc1nnc(NC(=O)c2ccc(NC(C)=O)cc2)s1`, the cell count in assay [1] came out at 684. The inhibition is -12.6% (inactive) in assay [1], -22% (inactive) in assay [3], -5.57% (inactive) in assay [7] and -14.7% (inactive) in assay [8]. Further, the inhibition of aggregation in assay [2] was -4.2% (inactive). Further, the figures for the nuclei count in assay [2] and in assay [3] were 95.9% and 93.1%, respectively. The fluorescence slope in assay [4] is -0.527 (inactive). Besides, the NADPH fluorescence slope in assay [5] is -3.7e-06 (inactive). The slope in assay [6] was 0.00454 (inactive).

Turning to `CC(=O)n1nc(-c2ccco2)nc1SCc1ccccc1`, the cell count in assay [1] turned out to be 573. The inhibition in assay [1] was 2.8% (inactive); in assay [3], -122% (inactive); in assay [7] it was -22.5% (inactive); in assay [8], -108% (inactive). Further, the inhibition of aggregation in assay [2] was 25.1% (inactive). The nuclei count in assay [2] was 100%; in assay [3], 94.1%. Moreover, the fluorescence slope in assay [4] is -0.599 (inactive). Moreover, the NADPH fluorescence slope in assay [5] was 1.3e-05 (inactive). In addition, in assay [6], the slope was 0.00839 (inactive).

With `COc1ccc(C(=O)NCc2nnc(SC)n2C2CCCCC2)cc1`, the cell count in assay [1] worked out at 591. The inhibition was -2.4% (inactive) in assay [1], -35.7% (inactive) in assay [3], 18.8% (inactive) in assay [7] and 26% (inactive) in assay [8]. The inhibition of aggregation in assay [2] was -1.1% (inactive). For the same molecule, the nuclei count was found to be 96% in assay [2] and 101% in assay [3]. Moreover, the fluorescence slope in assay [4] was -0.521 (inactive). In addition, the NADPH fluorescence slope in assay [5] is -3.9e-05 (inactive). Also, the slope in assay [6] was 0.00737 (inactive).

Consider `Cc1cc(C)c2nc(C(F)(F)F)nc(NCCCN3CCCC3=O)c2c1`, for which the cell count in assay [1] came out at 277. In addition, the inhibition in assay [1] is 5% (inactive); in assay [3], -230% (inactive); in assay [7] it was 16.5% (inactive); in assay [8], 18.3% (inactive). The inhibition of aggregation in assay [2] was 21.4% (inactive). In addition, the nuclei count in assay [2] stood at 80.7%; in assay [3] it was 97.5%. Besides, in assay [4], the fluorescence slope is -0.484 (inactive). In assay [5], the NADPH fluorescence slope was -2.3e-05 (inactive). Moreover, the slope in assay [6] was 0.00428 (inactive).

As for `COc1ccccc1N1CCN(C(CNS(=O)(=O)c2cc(F)ccc2F)c2cccnc2)CC1` (stereo not given), the cell count in assay [1] amounted to 557. In addition, the inhibition is 7.2% (inactive) in assay [1], -5% (inactive) in assay [3], 9.38% (inactive) in assay [7] and 22.5% (inactive) in assay [8]. In assay [2], the inhibition of aggregation is -5.9% (inactive). Besides, the values for the nuclei count in assay [2] and in assay [3] were 96.7% and 108%, respectively. For the same molecule, the fluorescence slope in assay [4] is -0.359 (inactive). In addition, the NADPH fluorescence slope in assay [5] is -5.8e-05 (inactive). Moreover, the slope in assay [6] is 0.00529 (inactive).

In the case of `O=C(Nc1ccc(F)cc1F)NC1CC(=O)N(Cc2ccccc2)C1` (stereo not given), the cell count in assay [1] turned out to be 664. The inhibition was 1.6% (inactive) in assay [1], 4.4% (inactive) in assay [3], -12.5% (inactive) in assay [7] and 1.35% (inactive) in assay [8]. Further, the inhibition of aggregation in assay [2] is 22.4% (inactive). Also, the nuclei count in assay [2] came to 66.3%; in assay [3] it was 103%. Moreover, the fluorescence slope in assay [4] was -0.571 (inactive). For the same molecule, the NADPH fluorescence slope in assay [5] was -1.6e-05 (inactive). Further, the slope in assay [6] is 0.0068 (inactive).
